# Source: PubChem BioAssay (NCATS)
# Results filed as inconclusive are left out. Where a call stands in place of a potency, no number is given. Unmarked numbers belong to inactive results. Calls of active or inactive are those of the source. The call rests on the fitted dose curve; in most records, active means well fitted curve in the direction sought with a large enough effect; inconclusive means small, poorly fitted or top-dose-only effect, or another doubt; inactive means no such curve, though single readings can be large; an effect the other way counts as inactive or inconclusive.
# Experiments:
# NIH3T3 = test: qHTS assay to identify novel small-molecules to repurpose for Merkel cell carcinoma treatment (AID 1296009); settings: MCC and control cell lines, CellTiter-Glo viability, 72 h; series mostly up to 44.8 µM; further: nearly all actives have a fitted effect of over 60% in size
# How it was run: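 Cells were treated for 72 hr at 37 degree celsius with compounds in 8- or 11-point dose response. Viability was read by CellTiter-Glo luminescence, normalized to no-cell (cytotoxicity) and DMSO controls.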
# C33A = test: Primary qHTS to identify gynecologic anti-cancer compounds using libraries of approved drugs and bioactive compounds (AID 1345084); settings: Gynecologic cancer cell panel viability, ATPlite luminescence, 48 h; series mostly up to 57.5 µM; further: nearly all actives have a fitted effect of over 55% in size; further: potency means the concentration at half of the fitted maximal effect
# How it was run: (§1)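 48 h compound exposure at 37 C, 5% CO2; five-point qHTS. ATPlite luminescence readout of cell ATP.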
# CASKI = test: as above; settings: Gynecologic cancer cell panel viability, ATPlite luminescence, 48 h; series mostly up to 57.5 µM
# How it was run: as §1
# Es-2 = test: as above; settings: Gynecologic cancer cell panel viability, ATPlite luminescence, 48 h; series mostly up to 57.5 µM
# How it was run: as §1
# HeLa = test: as above; settings: Gynecologic cancer cell panel viability, ATPlite luminescence, 48 h; series mostly up to 57.5 µM
# How it was run: as §1
# Hek293T = test: as above; settings: Gynecologic cancer cell panel viability, ATPlite luminescence, 48 h, control line for the selectivity index; series mostly up to 57.5 µM
# How it was run: as §1
# JEG-3 = test: as above; settings: Gynecologic cancer cell panel viability, ATPlite luminescence, 48 h; series mostly up to 57.5 µM
# How it was run: as §1
# OV90 = test: as above; settings: Gynecologic cancer cell panel viability, ATPlite luminescence, 48 h; series mostly up to 57.5 µM
# How it was run: as §1
# SKOV3 = test: as above; settings: Gynecologic cancer cell panel viability, ATPlite luminescence, 48 h; series mostly up to 57.5 µM
# How it was run: as §1
# Tov-21-G = test: as above; settings: Gynecologic cancer cell panel viability, ATPlite luminescence, 48 h; series mostly up to 57.5 µM
# How it was run: as §1
# Tov112D = test: as above; settings: Gynecologic cancer cell panel viability, ATPlite luminescence, 48 h; series mostly up to 57.5 µM
# How it was run: as §1
# PA-1 = test: as above; settings: Gynecologic cancer cell panel viability, ATPlite luminescence, 48 h; series mostly up to 57.5 µM
# How it was run: as §1
# CAOV3 = test: as above; settings: Gynecologic cancer cell panel viability, ATPlite luminescence, 48 h; series mostly up to 57.5 µM
# How it was run: as §1
Structure (SMILES),Potency (NIH3T3),Potency (C33A),Potency (CASKI),Potency (Es-2),Potency (HeLa),Potency (Hek293T),Potency (JEG-3),Potency (OV90),Potency (SKOV3),Potency (Tov-21-G),Potency (Tov112D),Potency (PA-1),outcome (NIH3T3),"activity change, negative = cytotoxicity (CASKI)",Potency (CAOV3)
CC(C)(C)c1ccc2c(c1)CC[C@H]2NC(=O)Nc1cccc2[nH]ncc12,inactive,inactive,inactive,inactive,inactive,inactive,inactive,inactive,inactive,inactive,inactive,,,,
CC(=O)NCc1cccc(OC[C@@H](O)CNCCc2ccc(NS(=O)(=O)c3ccccc3)cc2)c1,inactive,inactive,inactive,inactive,inactive,inactive,inactive,,,inactive,inactive,inactive,,,
COC1CC(O[C@H]2CC[C@]3(C)C4CC[C@]5(C)C(C6=CC(=O)OC6)=CCC56OC46CC[C@@H]3C2)OC(C)C1O[C@@H]1O[C@H](CO[C@@H]2O[C@H](CO)[C@@H](O)[C@H](O)[C@H]2O)[C@@H](O)[C@H](O)[C@H]1O (some centres not stated),,2.82 µM (active),,3.16 µM (active),3.55 µM (active),2.82 µM (active),,,3.16 µM (active),2.24 µM (active),2 µM (active),3.98 µM (active),inactive [at 9.27 µM],-27.8% [at 11.6 µM],
O=C1C[C@]23C=CCN4CCC5c6cc7c(cc6N1[C@@]5(CC2)C43)OCO7 (some centres not stated),,inactive,inactive,inactive,inactive,inactive,inactive,inactive,,,,inactive,,,inactive
C[C@H]1CC[C@@]2(OC1)O[C@H]1CC3C4CC[C@H]5C[C@@H](O)CC[C@]5(C)C4=CC(=O)[C@]3(C)[C@H]1[C@@H]2C (some centres not stated),inactive,inactive,inactive,inactive,inactive,inactive,inactive,inactive,inactive,inactive,inactive,inactive,,,
O=C(NCC1(N2CCN(c3ccccc3)CC2)CCOCC1)c1cccnc1Sc1ccccc1,,inactive,inactive,inactive,inactive,inactive,inactive,inactive,inactive,inactive,,inactive,,,inactive
CC(=O)c1ccc2c(c1)[C@H](NC(=O)c1ccc(F)c(Cl)c1)[C@H](O)C(C)(C)O2,inactive,inactive,inactive,inactive,inactive,inactive,inactive,inactive,inactive,inactive,inactive,inactive,,,
CCN(Cc1ccccc1)C(=O)Cn1c(=O)n(C)c2cnc(-c3ccccc3)nc21,inactive,inactive,inactive,inactive,inactive,inactive,inactive,inactive,,inactive,inactive,inactive,,,
CC(=O)OC(C)(C)/C=C/C(=O)[C@](C)(O)[C@H]1C(O)C[C@@]2(C)[C@@H]3CC=C4[C@@H](C=C(O[C@@H]5O[C@H](CO)[C@@H](O)[C@H](O)[C@H]5O)C(=O)C4(C)C)[C@]3(C)C(=O)C[C@]12C (some centres not stated),inactive,inactive,inactive,inactive,inactive,inactive,inactive,inactive,,inactive,inactive,inactive,,,
C/C=C(\C)[C@@H]1C(C)=C[C@@H]2[C@H]([C@@H]1/C=C/C=C/C(=O)O)[C@@H](C)CC[C@@H]2O,,inactive,,,,,,,,,,,,,
CCn1c(-c2nonc2N)nc2c(C#CC(C)(C)O)ncc(OCC3CCCNC3)c21 (configuration not stated),inactive,,,inactive,inactive,,inactive,,,,inactive,28.2 µM (active),,,
Cc1ccc(NC(=O)c2ccc(CN3CCNCC3)cc2)cc1Nc1nccc(-c2cccnc2)n1,inactive,,17.8 µM (active),15.8 µM (active),,11.2 µM (active),17.8 µM (active),14.1 µM (active),,28.2 µM (active),28.2 µM (active),12.6 µM (active),,,22.4 µM (active)
CCCN(CCc1ccsc1)C1CCc2c(O)cccc2C1 (configuration not stated),inactive,inactive,inactive,inactive,inactive,inactive,inactive,inactive,inactive,inactive,inactive,inactive,,,
CC(=O)OC(C)(C)/C=C/C(=O)C(C)(O)C1C(O)CC2(C)C3CC=C(C(C)(C)C(=O)O)C(CC(=O)O)C3(C)C(=O)CC12C (configuration not stated),inactive,inactive,inactive,inactive,inactive,inactive,inactive,inactive,,inactive,inactive,inactive,,,
